# An excerpt weighted towards active compounds, which were near 15% of everything screened.
# HCMV inh: blocks human cytomegalovirus replication; actives 4.5% (n = 410,000); AID 1259415; activity change, negative = inhibition, % at 57.5 µM; HFF cells, HCMV-luciferase reporter, 72 h; hits give low values; in the data active = activity change below about -60%; inconclusive = no clear call, values can overlap the other calls; inactive = above about -39%; also: % is scaled to controls: 0 for no effect and ±100 for the full control effect
#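 Luciferase read-out from HCMV-luciferase-infected HFFs (MOI 1 PFU/cell) 72 h post infection at 37C; compounds added after 16 h cell attachment; activity normalized between buffer-only basal and Salinomycin (10uM) inhibitor controls.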
# Pf growth 96h: P. falciparum growth inhibition at 96 hours; P. falciparum luciferase reporter growth, 96 h; Potency, µM (titrated, usually from 28.7 µM), for the others: top-dose activity change, negative = inhibition, actives largely listed as inhibitors; actives 6.9% (n = 320,000); AID 504834; also: potency is read from the fitted curve at half-maximal effect; % is scaled to controls: 0 for no effect and ±100 for the full control effect
#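 Readout is luminescence from an integrated firefly luciferase in P. falciparum. Red cells, 2% hematocrit and 0.05% parasitemia final, were cultured with compound through two parasite generations (96 hours) at 37 C, 5% CO2.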
# HCV inhibitor: inhibitors of hepatitis C virus infection | actives 3.4% (n = 340,000) | Huh7.5.1 HCVcc-Cre infection, luciferase reporter, 44 h | Potency, µM (series often up to 41.8 µM), for inactives: at the top dose activity change, negative = inhibition, most hits filed as inhibitors | AID 651820; also: potency is read from the fitted curve at half-maximal effect; % is scaled to controls: 0 for no effect and ±100 for the full control effect
#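 A cell-based infection assay in which seeded cells (1,000 per well) receive test compound after 4 h, are inoculated with HCVcc-Cre at approximately 0.5 moi, and are incubated 44 h before luminescence detection.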
# Sm TGR block: S. mansoni TGR enzyme inhibition | purified TGR, DTNB reduction, TNB absorbance 405 nm | Q962Y6 | actives 3% (n = 360,000) | AID 485364 | Potency, µM (highest dose often 114 µM), without a hit: at the top dose activity change, negative = inhibition, most hits filed as inhibitors; also: potency is read from the fitted curve at half-maximal effect; % is scaled to controls: 0 for no effect and ±100 for the full control effect; nearly all actives have a fitted effect of over 60% in size
#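 Kinetic colorimetric format: TGR-catalysed, NADPH-driven DTNB reduction monitored via TNB absorbance. Enzyme dispensed at 20 nM; compound exposure 15 min at room temperature before reaction start.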
# Pf growth 48h: P. falciparum growth inhibition at 48 hours (one generation); actives 5.9% (n = 310,000); AID 504832; Potency, µM (series often up to 28.7 µM), for the others: at the highest dose activity change, negative = inhibition, hits mostly inhibitors; P. falciparum luciferase growth in erythrocytes, 48 h; also: potency is read from the fitted curve at half-maximal effect; % is scaled to controls: 0 for no effect and ±100 for the full control effect
#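 Luminescence readout; reporter = integrated firefly luciferase in P. falciparum. RBC culture at 2% hematocrit, 0.1% parasitemia final, 37 C/5% CO2; decreased signal taken as growth inhibition.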
# SARS PLpro yeast: SARS-CoV PLP inhibition in yeast. actives 0.19% (n = 330,000). S. cerevisiae expressing SARS-CoV PLpro, growth rescue. Potency, µM (doses to about 32.9 µM), inactives show top-dose activity, positive = growth rescue, most hits filed as activators; calls by dose curve; also: potency is read from the fitted curve at half-maximal effect; 0% is about no effect; nearly all actives have a fitted effect of over 55% in size
# Active calls of the source: *; ? = inconclusive; . = no result given. Unless noted, calls follow the shape of the dose curve; as a rule, active = well fitted curve in the direction sought with a large enough effect; inconclusive = small, poorly fitted or top-dose-only effect, or another doubt; inactive = no such curve, though single readings can be large; an effect the other way counts as inactive or inconclusive.
SMILES,HCMV inh,Pf growth 96h,HCV inhibitor,Sm TGR block,Pf growth 48h,SARS PLpro yeast
CCNC(=O)C1(C)CCN(C(=O)c2c(F)cccc2F)C1 (stereo unspecified),-6.0,.,.,.,.,.
O=C(C1CC(=O)N(c2ccccc2)C1)N1CCN(c2ccccc2)CC1 (stereo unspecified),49.6,80.8%,14.6%,-1.3%,4.7%,4.0%
O=C(CSc1nc(=O)n(CCCN2CCOCC2)c2c1CCCC2)Nc1cccc(Cl)c1,6.9,?,11.2%,-25.1%,?,3.8%
O=C1CN(C(=O)NCC(=O)N[C@@H](C(=O)O)c2ccccc2)c2ccccc2N1,-27.2,73.7%,-19.9%,-8.3%,7.0%,3.2%
O=C(Nc1ccccc1)N(CCCN1CCOCC1)Cc1cc2cc3c(cc2[nH]c1=O)OCCO3,-10.7,-19.9%,-13.5%,-0.7%,13.1µM*,19.7%
CCCC(=O)Nc1nnc2n1CCS2,2.3,.,.,2.1%,.,.
COc1ccc(N(C(=O)CCl)C(C)(C(=O)Nc2c(C)cccc2C)c2ccccn2)cc1 (stereo unspecified),.,?,32.4%,2.0%,4.65µM*,-3.2%
COC(=O)c1cc(NC(=O)Nc2ccc3snnc3c2)cc(C(=O)OC)c1,0.3,.,.,3.3%,.,.
CC(C)(C)c1nc2c(s1)CCc1onc(-c3ccc(Cl)cc3)c1-2,-15.4,?,2.2%,-0.9%,6.0%,7.2%
CON(c1nc(Cl)nc(N(C)C)n1)S(=O)(=O)c1ccc(C)cc1,24.6,-15.2%,12.7%,10.3%,0.0%,-4.9%
Cc1onc(-c2ccccc2Cl)c1C(=O)Nc1cccc(S(=O)(=O)N2CCOCC2)c1,-7.6,.,-2.0%,.,.,-3.1%
Cc1ccc(S(=O)(=O)N2CCC(=O)N(C(COCc3cccc(C)c3)C(C)C)CC2)cc1 (stereo unspecified),-4.2,13.1µM*,?,-18.2%,10.4µM*,5.6%
Cc1ccc(C(=O)NC2CCCCCCC2)cc1S(=O)(=O)N1CCOCC1,14.7,9.28µM*,?,0.0%,?,-1.7%
CC(C)n1c(CNC(=O)c2ccccc2F)nnc1SCC(=O)c1ccc(F)cc1,0.0,.,0.4%,.,.,.
CCCCCCN1C[C@H](O)[C@@H](n2cc(C3CC3)nn2)C[C@@H]1c1ccccc1,-9.2,.,.,.,.,.
COc1cc2c3c(c1)C(C)=CC(C)(C)N3C(=O)C2=O,-84.6*,32.8%,-10.0%,4.1%,-11.3%,-2.3%
COc1ccc(-c2csc(NC(C)c3nc4cc(C(F)(F)F)ccc4n3CCOCCO)n2)cc1 (stereo unspecified),-35.7,.,8.91µM*,.,.,.
CCOC(=O)NC(N(O)c1cccc(Cl)c1)C(Cl)(Cl)Cl (stereo unspecified),-9.7,-2.2%,9.5%,28.2µM*,4.2%,-1.3%
O=C(CSC1=Nc2ccccc2N=C(c2ccc(F)cc2)C1)Nc1cc(F)ccc1F,-10.6,.,.,-1.7%,.,.
Cn1ccc(C(=O)OCC(=O)Nc2ccccc2Cl)n1,-7.9,?,3.16µM*,3.0%,29.5%,-2.7%
COc1ccc(Cl)cc1NC(=O)Cn1c(=O)n(-c2ccc(C)cc2)c(=O)c2ccc(C(=O)NCc3ccccc3Cl)cc21,-13.3,.,.,-14.3%,.,.
CC1CCN(S(=O)(=O)c2ccc(C(=O)NCc3ccco3)cc2)CC1,-25.4,-0.3%,0.2%,15.1%,2.08µM*,-1.1%
COc1cccc(CNC(=O)CN2C(=O)N(c3cc(C)ccc3C)S(=O)(=O)c3ccccc32)c1OC,-23.7,.,.,39.1%,.,.
COc1ccc(NC(=O)c2cc(-c3cc(OC)c(OC)c(OC)c3)nc3ccccc23)cc1OC,27.4,?,?,-5.1%,13.1µM*,2.0%
COc1cc([N+](=O)[O-])c2nccnc2c1,-27.4,9.28µM*,16.5%,1.7%,17.0%,-0.6%
SMILES,HCMV inh,Pf growth 96h,HCV inhibitor,Sm TGR block,Pf growth 48h,SARS PLpro yeast
Cc1ccc(F)cc1NC(=O)CSc1nc(-c2cccs2)cc(C(F)(F)F)n1,-76.4*,.,.,2.1%,.,.
COc1ccccc1N(C)S(=O)(=O)c1ccc(Cl)c(C(=O)Nc2ccccc2N2CCOCC2)c1,0.0,.,4.1%,.,.,.
COc1ccccc1C(=O)Nc1ccc(Cc2ccncc2)cc1,-2.7,4.4%,?,-31.1%,-12.0%,-11.9%
Cc1cccc(/C=N/NC(=O)c2ccc(Br)cc2)c1,-17.2,32.4%,-6.2%,-2.0%,71.0%,-8.7%
CCOC(=O)c1sc(NC(=O)CCN2CCN(CC)CC2)c(C(=O)OCC)c1C,6.0,?,10µM*,-0.6%,?,-10.7%
O=C(NC(O)C(=O)c1ccc(F)cc1)c1ccc(F)cc1 (stereo unspecified),-24.3,?,-6.2%,-20.5%,20.6%,-2.7%
COC(=O)c1cc(NS(=O)(=O)c2ccc(C)c3ccccc23)ccc1N1CCOCC1,21.2,-24.0%,22.4µM*,-15.3%,7.1%,0.0%
CCOC(=O)c1cc(NC(=O)c2ccc(C)cc2)c(=O)n2c1oc1ccccc12,-4.8,.,.,3.2%,.,.
CC(C)C1C(=O)N(Cc2cn(CC3CCCCC3)nn2)CCS(=O)(=O)N1Cc1ccc(-c2ccc(Cl)nc2)cc1 (stereo unspecified),11.0,.,.,.,.,.
CCCSc1ccc(C(=O)Nc2ccc(F)cc2F)cn1,-62.2*,31.9%,-13.3%,1.0%,28.4%,0.9%
CC(C)C1OC2(C)OC(=N)C1(C#N)C(C#N)(C#N)C2c1ccccc1 (stereo unspecified),?,?,43.0%,?,7.1%,10.9%
COc1cc(/C=C/C(=O)Nc2ccc(S(=O)(=O)Nc3ncccn3)cc2)ccc1OCC#N,0.0,.,-7.9%,.,.,.
COc1ccc(N(CC(=O)N/N=C/c2ccc(F)cc2)S(=O)(=O)c2ccccc2)cc1,-68.7*,41.8%,-3.4%,-3.9%,?,1.2%
O=C(CNC(=O)c1ccccc1F)OCC(=O)N1CCCCC1,-61.8*,41.8%,8.9%,-12.3%,8.0%,-0.6%
O=C(NCCc1ccccn1)c1nc(Cn2ccc([N+](=O)[O-])n2)no1,-34.3,?,5.8%,6.9%,20.3%,-1.9%
O=C(N/N=C/c1ccc(N2CCOCC2)o1)c1cccc(F)c1,53.5,30.7%,-5.4%,10µM*,20.0%,6.9%
CC(=O)C(=Cc1ccccc1)c1ccccc1,11.4,.,.,.,.,.
COc1ccc(NC(=O)CSc2nccn2Cc2ccco2)cc1,68.8,-7.4%,15.0%,-13.6%,104.6%,-2.7%
Cc1oc2ccc(OC(=O)N(C)C)cc2c1C(=O)OC(C)C,-10.0,2.94µM*,?,2.0%,?,-39.8%
CCc1ccc(-c2cc(C)no2)cc1S(=O)(=O)N1CCC(C)CC1,-19.9,?,-4.8%,-6.4%,-28.6%,-15.2%
CCOC(=O)c1c(-c2ccc(F)cc2)csc1NC(=O)CN1C(=O)NC2(CCCCC2C)C1=O (stereo unspecified),-13.1,9.28µM*,?,1.3%,10.4µM*,12.9%
